# Results from ChEMBL document CHEMBL1201862, “PubChem BioAssay data set” (2004).
# Out of some 400,000 compounds screened, about 2,100 (0.53%) were called active. Inconclusive results (about 14%) are left out. The sample holds actives, similar compounds and a random draw of the others, so the mix is not that of the screen. How the calls were made is not given here.
# Biological target: Ataxin-2 (Homo sapiens) (UniProt Q99700)
# Assay: qHTS for Inhibitors of ATXN expression.
# Type: functional
# Ataxin-2 (Homo sapiens), sequence (Q99700 whole entry): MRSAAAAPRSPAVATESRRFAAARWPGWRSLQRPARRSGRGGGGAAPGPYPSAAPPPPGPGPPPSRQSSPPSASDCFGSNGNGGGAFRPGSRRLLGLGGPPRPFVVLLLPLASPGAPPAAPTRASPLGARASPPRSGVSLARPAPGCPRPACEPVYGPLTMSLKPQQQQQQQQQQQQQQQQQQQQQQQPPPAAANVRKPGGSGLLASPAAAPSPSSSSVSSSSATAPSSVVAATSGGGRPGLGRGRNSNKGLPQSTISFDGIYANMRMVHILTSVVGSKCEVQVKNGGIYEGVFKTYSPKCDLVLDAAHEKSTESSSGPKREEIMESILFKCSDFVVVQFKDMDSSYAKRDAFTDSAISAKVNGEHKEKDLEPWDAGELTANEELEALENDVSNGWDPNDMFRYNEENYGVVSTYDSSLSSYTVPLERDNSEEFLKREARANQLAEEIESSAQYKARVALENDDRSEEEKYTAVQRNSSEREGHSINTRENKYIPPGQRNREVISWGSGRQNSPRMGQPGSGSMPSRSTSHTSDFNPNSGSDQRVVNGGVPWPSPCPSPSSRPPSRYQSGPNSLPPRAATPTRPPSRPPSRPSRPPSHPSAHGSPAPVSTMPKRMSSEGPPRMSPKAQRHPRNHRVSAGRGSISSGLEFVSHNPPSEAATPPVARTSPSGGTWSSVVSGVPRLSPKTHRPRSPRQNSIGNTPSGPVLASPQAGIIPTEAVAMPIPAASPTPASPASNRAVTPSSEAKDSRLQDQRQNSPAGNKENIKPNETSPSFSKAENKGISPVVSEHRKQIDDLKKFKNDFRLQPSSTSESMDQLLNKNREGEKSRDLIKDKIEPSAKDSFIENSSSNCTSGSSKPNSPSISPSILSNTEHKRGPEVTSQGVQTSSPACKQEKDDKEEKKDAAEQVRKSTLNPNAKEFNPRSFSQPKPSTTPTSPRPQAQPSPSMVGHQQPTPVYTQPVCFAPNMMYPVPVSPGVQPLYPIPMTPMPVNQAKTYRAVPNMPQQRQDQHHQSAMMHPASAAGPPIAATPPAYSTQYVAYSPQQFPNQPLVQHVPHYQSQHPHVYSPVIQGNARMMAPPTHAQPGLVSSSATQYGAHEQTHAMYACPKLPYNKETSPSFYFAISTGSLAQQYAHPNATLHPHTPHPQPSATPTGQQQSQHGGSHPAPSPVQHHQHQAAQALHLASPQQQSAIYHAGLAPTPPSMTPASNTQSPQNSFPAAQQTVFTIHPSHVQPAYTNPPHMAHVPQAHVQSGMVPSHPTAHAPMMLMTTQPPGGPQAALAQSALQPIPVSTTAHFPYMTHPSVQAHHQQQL
row,SMILES,Potency
1,O=C(O)c1ccc(NC2=C/C(=N/S(=O)(=O)c3ccccc3)c3ccccc3C2=O)cc1,39.8 µM (active)
2,O=C(NN/C=C1\C(=O)N(Cc2ccccc2)C(=O)c2ccccc21)c1cccnc1,inactive
3,CCC(C)N1CCC2(CC1)N=c1c3c(O)c4c(O)c(C)c5c(c4c1=N2)C(=O)[C@@](C)(OC=C[C@H](OC)[C@@H](C)[C@@H](OC(C)=O)[C@H](C)[C@H](O)[C@H](C)[C@@H](O)[C@@H](C)C=CC=C(C)C(=O)N3)O5 (stereo partly specified),22.4 µM (active)
4,CCN(CC)Cc1cc(O)c(CN(CC)CC)cc1O,inactive
5,O=c1c(Cl)c(Cl)cnn1Cc1nnc(-c2ccccc2Br)o1,39.8 µM (active)
6,C/C(=N\NC(=O)c1nc2ccccn2c1C)c1cc2ccccc2o1,inactive
7,C[C@@H]1CCCCO[C@@H](CN(C)CC2CCCCC2)[C@@H](C)CN([C@H](C)CO)C(=O)c2cc(NS(=O)(=O)c3ccc(Cl)cc3)ccc2O1,31.6 µM (active)
8,COc1cc(C(=O)Nc2nc(-c3ccc(Cl)cc3)c(C)s2)ccc1OCC(=O)Nc1ccc(F)cc1,35.5 µM (active)
9,Cc1nn(CSc2c(F)c(F)c(F)c(F)c2F)c(C)c1[N+](=O)[O-],inactive
10,CC1CCCCC1NC(=O)CN1C(=O)c2cccc(N)c2C1=O (stereo unspecified),inactive
11,COC(=O)/C(=C1/Oc2cc(C)oc(=O)c2S1)C(F)(F)F,20 µM (active)
12,O=C1/C(=C/c2ccco2)SC(=S)N1CCC(=O)N1CCCCC1CCO (stereo unspecified),17.8 µM (active)
13,O=C(O)c1ccc(N/N=C/c2ccc(-c3cc(Cl)ccc3Cl)o2)cc1,inactive
14,CCN(CC(O)CON=C1c2ccccc2-c2ccccc21)S(=O)(=O)c1ccc(Cl)cc1 (stereo unspecified),17.8 µM (active)
15,C=CCc1cc(Cl)ccc1OCCCNC(C)C,inactive
16,O=C(O)c1cc2ccc(O)cc2oc1=O,inactive
17,C/N=C1\C(=O)c2ccccc2C(O)=C1N(C(C)=O)c1ccc(Br)cc1,14.1 µM (active)
18,CCN1C(=O)N(CC)C2C1N(CO)C(=O)N2CO (stereo unspecified),inactive
19,Cc1cccc(N2C(=O)c3cccc4c(N)ccc(c34)C2=O)c1,inactive

row,SMILES,Potency
1,COc1ccc(N2C(=O)/C(=C\Nn3cnnc3)c3ccccc3C2=O)cc1,inactive
2,O=C(CN1C(=O)c2ccc([N+](=O)[O-])cc2C1=O)NCc1ccco1,inactive
3,COc1c2c(c3c(c1OC)c(=O)c1ccccc1n3C)OCO2,inactive
4,CN(C)C(=O)CCc1ccc2c3c([nH]c2c1)[C@]1(C)[C@@H](C(=O)N2CCCCC2)C[C@H](CC(=O)NCC24C[C@H]5C[C@@H](C2)C[C@@H](C4)C5)C(=O)N1CC3,39.8 µM (active)
5,COc1cc(/C=C/c2sc3ccccc3[n+]2CCCS(=O)(=O)[O-])ccc1O,18.9 µM (active)
6,CCCCOc1ccc(C(=O)CCN2CCOCC2)cc1,23.8 µM (active)
7,COc1ccccc1[C@H]1C(c2cccc(C)c2)=NN(c2ccccc2)[C@@H]1CO,inactive
8,O=[N+]([O-])c1ccc(C2(O)C[N+](c3ccccc3)=C3SCCN32)cc1 (stereo unspecified),inactive
9,Cc1c(CC(=O)NCC(=O)O)c(=O)oc2cc3oc4c(c3cc12)CCCC4,inactive
10,Cc1snc(SCC(=O)c2ccc(F)cc2)c1C#N,inactive
11,O=C(O)c1ccc2c(c1)ncn2C1CCCC1,inactive
12,COc1ccc(OC)c(/C=N/NC(=O)CNC(=O)c2ccc(S(=O)(=O)N3CCOCC3)cc2)c1,inactive
13,c1ccc(N2N=C(c3cccs3)CC2c2ccco2)cc1 (stereo unspecified),inactive
14,Cn1nc(C(=O)Nc2cccc(S(=O)(=O)N3CCCC3)c2)c2ccccc2c1=O,inactive
15,COc1ccc(NC(=O)c2cc(-c3ccco3)on2)c(OC)c1,inactive
16,CCN(CC)CCOc1ccc2c(c1)C(=NNC(=O)c1ccccn1)c1cc(OCCN(CC)CC)ccc1-2,39.8 µM (active)
17,O=C(OCC1CCNCC1)c1ccc(F)cc1,inactive
18,Cc1ccc(C)c(OC(C)C(=O)Nc2ccc(S(=O)(=O)Nc3nccs3)cc2)c1 (stereo unspecified),inactive
19,O=C(NCCS(=O)(=O)N1CCN(c2ccccc2)CC1)C1CCCCC1,inactive

row,SMILES,Potency
1,O=C(c1ccccc1)c1ccc(OCC(O)CNCc2ccc(F)cc2)cc1 (stereo unspecified),inactive
2,C=CC[C@@H](CC(=O)N[C@H](CO)Cc1ccccc1)C(=O)N[C@H](COC(=O)[C@@H](CC=C)Cc1ccc(F)cc1)Cc1c[nH]c2ccccc12,25.1 µM (active)
3,NC(=S)N/N=C1\CCOc2ccc(Cl)cc21,22.4 µM (active)
4,CC(=O)c1ccc(Nc2cc(C)nc3c(C)cc(C)cc23)cc1,29.9 µM (active)
5,O=S(=O)(NCc1ccccc1)c1ccc(S(=O)(=O)N2CCCC2)cc1,inactive
6,COc1ccc(-c2c(C)c3ccc(O)c(CN4CCC(C)CC4)c3oc2=O)cc1OC,inactive
7,Cn1c(=O)c2c(nc(NCc3ccccc3)n2Cc2ccc(Cl)c(Cl)c2)n(C)c1=O,35.5 µM (active)
8,CC1=NOC(=O)/C1=C\c1ccc(-c2ccc(Cl)cc2Cl)o1,35.5 µM (active)
9,CCN(Cc1ccc(OC)c(F)c1)C(=O)/C=C/c1ccc(S(=O)(=O)N2CCOCC2)cc1,inactive
10,CCCCNc1c(N)n(CCC)c(=O)[nH]c1=O,inactive
11,COc1cccc(C(=O)Oc2c(Sc3ccc(C)cc3)c(C)nn2C(C)(C)C)c1OC,20 µM (active)
12,Clc1ccc2c(NCCNC3CCCCC3)ccnc2c1,15.8 µM (active)
13,Cc1ccc2nc3c(cc(C(=O)NC4CCCC4)c(=N)n3C(C)C)c(=O)n2c1,inactive
14,CC(=O)OCCn1c2nc(=O)[nH]c(=O)c-2nc2cc(C)c(C)cc21,inactive
15,Cc1c(C)c2cc3c(c(C)c2oc1=O)OCN(CCc1ccccc1)C3,inactive
16,Cc1cnc(C(=O)NC(C)CCc2ccccc2)cn1 (stereo unspecified),inactive
17,Cc1onc(-c2c(Cl)cccc2Cl)c1C(=O)NNC(=O)c1c(-c2c(Cl)cccc2Cl)noc1C,inactive
18,O=C1OC(c2ccc3ccccc3c2O)(c2ccc3ccccc3c2O)c2ccccc21,17.8 µM (active)
